In PubChem BioAssay AID720706 (Broad Institute, 2013):
Where “and” joins values, the source holds several entries; their conditions need not be identical. Identical values can stand only once. About 5,500 (1.6%) of roughly 350,000 compounds were called active.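 Rule for the calls: active = significant combined selectivity score with lowered wild-type GFP, culture density cut under 30%, mutant RFP and density less affected; inactive = any of these conditions unmet.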 The sample as a whole holds a higher share of actives than the screen did.

Experiment: GFP drop in mixed WT/humanized-ribosome E. coli culture – GFP/RFP fluorescence, OD600, single point, bacterial rRNA inhibitor project, primary screen (AID 720706)
Conditions: E. coli WT GFP vs humanized-ribosome RFP mutants, 24 h; GFP signal change (wild-type ribosome): stronger effect = lower value, DMSO median 0, no signal -100; OD600 change: measured here: OD600 growth, DMSO median 0, no signal -100; RFP signal change: measured here: RFP humanized mutant strains, DMSO median 0, no signal -100, concentration not given here

| SMILES | GFP signal change (wild-type ribosome) | OD600 change | RFP signal change |
| --- | --- | --- | --- |
| COc1ccc(NC(=O)CN(C)S(=O)(=O)c2ccccc2)cc1OC | -21.4% (active) | -15.8% | 5.68% |
| O=C(Nc1cccc(F)c1)N1CC(=O)N2[C@H](CO)[C@H](c3ccc(C#CC4CC4)cc3)[C@@H]2C1 | 4.76% (inactive) | 3% | 11.4% |
| O=C(c1cccc(F)c1)N1CC(=O)N2[C@H](C1)[C@@H](c1ccc(C#Cc3ccc(F)cc3)cc1)[C@@H]2CO | 1.74% (inactive) | -7.67% | 4.35% |
| Cc1ccc(F)c(NC(=O)CCOc2ccccc2C)c1 | -19.4% (active) | -1.12% | 1.17% |
| O=C(CSc1nc2ccccc2[nH]1)N/N=C/C=C\c1ccccc1[N+](=O)[O-] | -28.1% (active) | 3.26% | 1.21% |
| COC(=O)C[C@@H]1C[C@@H]2c3cc(NC(=O)NC4CCCC4)ccc3O[C@@H]2[C@@H](CO)O1 | 1.15% (inactive) | -0.449% | -0.687% |
| COC(=O)c1cccc(NC(=O)c2cccc(N3C(=O)CCC3=O)c2)c1 | 0.987% (inactive) | 9.02% | 0.607% |
| O=C(C[C@@H]1CC[C@@H](NC(=O)Nc2ccc(F)cc2)[C@H](CO)O1)NCCN1CCCC1 | 0.52% (inactive) | 4.7% | -1.57% |
| CC1CCc2[nH]c3ccc(C(=O)N(C)CC(=O)Nc4cccc(F)c4)cc3c2C1 (centres undefined) | -34% (inactive) | -74.6% | -1.58% |
| CC(=O)NC(c1ccccc1)c1nc(-c2ccccc2C)cs1 (centres undefined) | 6.39% (inactive) | 1.11% | 0.505% |
| COCCn1c(SCC(=O)Nc2ccc(F)cc2F)nc2c(c1=O)SCC2 | 0.103% (inactive) | -1.78% | -3.71% |
| Cc1ccc(C)c(NC(=O)c2ccc3nccnc3c2)c1 | 4.03% (inactive) | 7.77% | -0.371% |
| COc1cc(F)c(C2=CC(=O)CC(C)(C)C2)cc1F | -21.1% (active) | -16.7% | 2.19% |
| CCN(CC)CCOCCOc1ccc(Cl)c2ccccc12 | -15.6% (inactive) | -34.8% | 10.8% |
| Cc1n[nH]c(=O)nc1N/N=C/c1cccs1 | 12.5% (inactive) | -10.6% | 3.52% |
| Cc1ccc2cc(/C=N/Nc3ccc(C(=O)O)cc3)c(Cl)nc2c1 | 8.25% (inactive) | -7.45% | 2.99% |
| COc1ccccc1C1/C(=C(/O)c2ccc(C)cc2)C(=O)C(=O)N1Cc1ccco1 (centres undefined) | 6.88% (inactive) | 7.9% | 1.73% |
| C=CCOC(=O)C1=C(C)NC(C)=C(C(=O)OCC=C)C1c1cccs1 | -17.1% (active) | -4.32% | 3.89% |
| CO[C@H]1CN(C)C(=O)c2cc(NC(=O)C3CCCC3)ccc2OC[C@@H](C)N(C(=O)CC2CC2)C[C@@H]1C | -2.32% (inactive) | -1.4% | -2.08% |

| SMILES | GFP signal change (wild-type ribosome) | OD600 change | RFP signal change |
| --- | --- | --- | --- |
| CCN(CC)C(=O)C(=O)c1cn(CC(=O)NCc2ccc3c(c2)OCO3)c2ccccc12 | 10.3% (inactive) | -1.1% | 3.71% |
| O=C(C[C@H]1C=C[C@H](NC(=O)CC2CC2)[C@@H](CO)O1)NCc1ccccc1 | -2.86% (inactive) | -1.4% | 0.749% |
| Cc1ccc(CNC(=O)Cc2cn(C)c3ccccc23)cc1 | -9.46% (inactive) | -8.64% | 3.4% |
| O=S(=O)(Nc1ccc(O)c2ccccc12)c1ccc(OC(F)(F)F)cc1 | -28.6% (active) | -14.2% | -9.13% |
| COc1ccc2c3c([nH]c2c1)[C@H](CO)N(Cc1cccc(F)c1)CC31CCN(CC2CC2)CC1 | 4.42% (inactive) | 4.76% | -1.35% |
| COc1ccc2c3c(n(C)c2c1)[C@H](CO)N(Cc1cccnc1)CC31CCN(Cc2cccnc2)CC1 | -3.41% (inactive) | 7.26% | 0.685% |
| O=C(C[C@@H]1CC[C@H]2[C@@H](COC[C@H](O)CN2C(=O)Nc2ccccc2)O1)NCCc1ccncc1 | 6.3% (inactive) | 12.9% | -0.44% |
| C[C@H](CO)N1C[C@H](C)[C@H](CN(C)C)Oc2ccc(NC(=O)c3ccncc3)cc2CC1=O | 2.76% (inactive) | 14.2% | 0.42% |
| O=C(NNC(=S)Nc1ccc(Br)cc1Cl)c1ccco1 | -55.5% (inactive) | -76.6% | -26.1% |
| COc1ccc(C2=CN(Cc3ccccc3)C(c3ccc(OC)cc3)CC2=O)cc1 (centres undefined) | -23.8% (inactive) | -12.9% | 3.14% |
| CCCCNC(=O)C1(O)c2ccccc2NC(=O)N1c1ccc(Cl)cc1 (centres undefined) | -25.8% (active) | -20.4% | 0.114% |
| COc1ccc2c3c(n(C)c2c1)[C@H](CO)NCC31CN(S(=O)(=O)c2cccc(C)c2)C1 | -0.56% (inactive) | -33% | 8.22% |
| COc1ccc2c3c(n(C)c2c1)[C@H](CO)N(C(=O)c1ccc(F)cc1)CC31CCN(C(C)=O)CC1 | -0.941% (inactive) | 9.11% | -3.57% |
| CN(C)C(=O)c1cccc(-c2ccc(C3[C@H]4CNC[C@@H]3N4C(=O)Nc3ccccc3F)cc2)c1 (some centres undefined) | 0.866% (inactive) and 2.44% (inactive) | -5.13% and 4.05% | -2.14% and 0.208% |
| O=C(c1ccc(N2CCOCC2)c([N+](=O)[O-])c1)N1CCN(c2ccccc2F)CC1 | -19.6% (inactive) | -35.6% | -4.01% |
| CCc1nc2ccccc2c(C(=O)NCc2ccc(OC)cc2)c1C | -3.42% (inactive) | -5.87% | -3.53% |
| C[C@@H]1CCCCO[C@H](CN(C)C(=O)Nc2ccccc2)[C@H](C)CN([C@@H](C)CO)C(=O)c2cc(N(C)C)ccc2O1 | -1.6% (inactive) | 2.72% | -1.91% |
| Oc1ccc(/C=N/N(Cc2ccccc2)c2ccccc2)cc1 | -13.9% (inactive) | -1.62% | 0.2% |
| O=[N+]([O-])c1cc2ccccc2nc1-c1ccccc1 | 11.2% (inactive) | -0.7% | -0.455% |
